{"source": "PubChem BioAssay AID686979", "about": "(National Center for Advancing Translational Sciences (NCATS), 2013)", "note": "About 50,000 (12%) of roughly 420,000 compounds were called active. About 26% were inconclusive and are not listed. Calls follow the shape of the dose curve; as a rule, active = well fitted inhibition curve with a large enough effect; inconclusive = small, poorly fitted or top-dose-only effect; inactive = flat fitted curve, though single readings scatter. For the sample, actives were picked, then their nearest neighbours and some compounds at random. Where a SMILES comes first, the peptide text is derived from it. Bridges are numbered along the chain shown (N, C = ends). [ ]: non-standard residue; d: D form. The star is where a group is joined. X4 = CC[C@H](C)CCCCC(=O)*; Dab = NCC[C@H](N)C(=O)O"}
{"assay": "qHTS for Inhibitors of human tyrosyl-DNA phosphodiesterase 1 (TDP1): qHTS in cells in presence of CPT; also: nearly all actives have a fitted effect of over 55% in size; also: potency is read from the fitted curve at half-maximal effect; as to activity change, negative = growth inhibition: % is scaled to controls: 0 for no effect and ±100 for the full control effect", "conditions": "chicken DT40 Tdp1-/-;hTDP1 cells + 20 nM CPT, ATP luminescence, 48 h; series mostly up to 46.2 µM; activity change, negative = growth inhibition: at the top concentration", "procedure,_shortened": "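Chicken DT40 Tdp1-/- cells stably complemented with human TDP1 were seeded at 400 cells/well in medium containing 20 nM camptothecin, exposed to pin-transferred compounds, and grown at 37 °C for at least 48 hr. Viability was read as ATP luminescence.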"}
{"smiles": "Cc1cc(C)cc(OCC(=O)OCC(=O)NC2CCCC2)c1", "Potency": "inactive"}
{"smiles": "COc1ccc(N(CC(=O)Nc2ccc(C)cc2C)S(=O)(=O)c2ccccc2[N+](=O)[O-])c(OC)c1", "activity change, negative = growth inhibition": "-27.2% (inactive)"}
{"smiles": "Cc1nc2ccccc2c(C(=O)O)c1-c1ccccn1", "activity change, negative = growth inhibition": "-9.02% (inactive)"}
{"smiles": "CC(C)(C)c1ccc(S(=O)(=O)N2CCN(C(=O)c3ccc4c(c3)C(=O)N(Cc3ccncc3)C4=O)CC2)cc1", "activity change, negative = growth inhibition": "-0.99% (inactive)"}
{"smiles": "COc1ccccc1-n1nnnc1SCC(=O)NC(=O)Cc1ccccc1", "activity change, negative = growth inhibition": "-8.14% (inactive)"}
{"smiles": "C/C(=N\\NC(=O)c1cccnc1)c1ccc(-n2ccnc2)cc1", "activity change, negative = growth inhibition": "6.18% (inactive)"}
{"smiles": "Cn1c(SCC(=O)Nc2ccc(N3CCOCC3)cc2)nnc1C(F)(F)F", "activity change, negative = growth inhibition": "-0.589% (inactive)"}
{"smiles": "CCc1c(Nc2ccccc2C)nc(N)[nH]c1=O", "activity change, negative = growth inhibition": "3.46% (inactive)"}
{"smiles": "CNc1ccc(-c2nc(-c3ccco3)no2)cc1[N+](=O)[O-]", "activity change, negative = growth inhibition": "-19.2% (inactive)"}
{"smiles": "O=C(NNc1nc(N2CCCC2)nc(N2CCCC2)n1)c1ccccc1", "activity change, negative = growth inhibition": "0.8% (inactive)"}
{"smiles": "COc1cc2ccccc2cc1C(=O)Nc1nc(C)c(C(C)=O)s1", "activity change, negative = growth inhibition": "3.46% (inactive)"}
{"smiles": "O=[N+]([O-])c1ccc(N=NNc2ccc([N+](=O)[O-])cc2)cc1", "activity change, negative = growth inhibition": "-12.5% (inactive)"}
{"smiles": "Cc1ccc(CN(C)C[C@@H]2OCc3cnnn3CCCC(=O)N([C@@H](C)CO)C[C@H]2C)cc1", "activity change, negative = growth inhibition": "-7.27% (inactive)"}
{"smiles": "COc1cc(C)ccc1OCC(=O)OCC(=O)c1ccc[nH]1", "activity change, negative = growth inhibition": "11.1% (inactive)"}
{"smiles": "CC(C)n1c(SCC(=O)Nc2ccccc2N2CCCCC2)nc2c1c(=O)n(C)c(=O)n2C", "Potency": "29.1 µM (active)"}
{"smiles": "Cc1cccc(NC(=S)N(CCN(C)C)C(C)c2ccco2)c1", "note": "(stereo not given)", "activity change, negative = growth inhibition": "-17.4% (inactive)"}
{"smiles": "COCCNC(=O)COc1ccc(N(C)S(=O)(=O)c2ccc3ccccc3c2)cc1", "activity change, negative = growth inhibition": "-15.1% (inactive)"}
{"smiles": "CC1(C)CC(=O)C=C(Nc2ccccc2)C1", "activity change, negative = growth inhibition": "0.431% (inactive)"}
{"smiles": "CC1=C(C(=O)OC2CCCCC2)C(c2cccnc2)n2ncnc2N1", "note": "(stereo not given)", "Potency": "14.6 µM (active)"}
{"smiles": "COc1ccc(C(=O)NC2CCN(C(=S)NCCc3ccccc3)CC2)cc1", "activity change, negative = growth inhibition": "-9.89% (inactive)"}
{"smiles": "CCOC(=O)c1cccc(NC(=O)CN2C(=O)C3CC=CCC3C2=O)c1", "note": "(stereo not given)", "activity change, negative = growth inhibition": "-1.71% (inactive)"}
{"smiles": "COc1ccc2c(c1)c(=Cc1ccc(N(C)C)cc1)c1cc(-c3ccccc3)[n+](C)n12", "Potency": "0.92 µM (active)"}
{"smiles": "COc1cccc(C2C(C(=O)Nc3ccc(C)cc3C)=C(C)Nc3c(C(=O)Nc4ccccc4)cnn32)c1", "note": "(stereo not given)", "activity change, negative = growth inhibition": "-11.3% (inactive)"}
{"smiles": "CC(OC(=O)c1cccnc1Cl)C(=O)NC1CCCCC1", "note": "(stereo not given)", "activity change, negative = growth inhibition": "2.06% (inactive)"}
{"smiles": "COc1ccc(NC(=O)N(C)C[C@H]2Oc3ncc(C#C[C@@H](C)O)cc3C(=O)N([C@H](C)CO)C[C@H]2C)cc1", "activity change, negative = growth inhibition": "1.89% (inactive)"}
{"smiles": "CC1=C/C(=N\\OS(=O)(=O)c2ccccc2)C=CC1=O", "Potency": "0.631 µM (active)"}
{"smiles": "CCOC(=O)C1CCc2nc3ccccc3c(=O)n21", "note": "(stereo not given)", "activity change, negative = growth inhibition": "-5.68% (inactive)"}
{"smiles": "C=C1C(=C/C=C2\\CCC[C@]3(C)[C@@H]([C@H](C)CCCC(C)(C)O)CC[C@@H]23)C[C@@H](O)C[C@@H]1O", "Potency": "9.44 µM (active)"}
{"smiles": "Cc1ccc(NC(=O)CCCNC(=O)c2ccc(Cl)cc2)cc1S(=O)(=O)N1CCOCC1", "activity change, negative = growth inhibition": "-28.1% (inactive)"}
{"smiles": "C[C@H](CO)N1C[C@H](C)[C@@H](CN(C)S(=O)(=O)c2ccc(F)cc2)OCc2cnnn2CCCC1=O", "activity change, negative = growth inhibition": "-11.4% (inactive)"}
{"smiles": "CCc1ccc(NC(=O)c2cc(S(=O)(=O)N3CCCC(C)C3)cn2C)cc1", "note": "(stereo not given)", "activity change, negative = growth inhibition": "-0.46% (inactive)"}
{"smiles": "COc1cc(C(=O)NCc2ccncc2)cc(Br)c1OCc1ccccc1", "Potency": "18.4 µM (active)"}
{"smiles": "C[C@@H]1CN([C@@H](C)CO)C(=O)CCCn2cc(nn2)CO[C@H]1CN(C)S(=O)(=O)c1ccc(-n2cccn2)cc1", "activity change, negative = growth inhibition": "-1.95% (inactive)"}
{"smiles": "Cc1nc2ccccc2cc1OCc1ccc(F)cc1", "Potency": "11.6 µM (active)"}
{"smiles": "COc1ccccc1N1CCN(Cc2cc(OC)c3c(c2)OCO3)CC1", "activity change, negative = growth inhibition": "-23.6% (inactive)"}
{"smiles": "CC(C)CC1C(=O)N(Cc2cn(Cc3ccco3)nn2)CCS(=O)(=O)N1Cc1ccc(-c2ccc(Cl)c(Cl)c2)cc1", "note": "(stereo not given)", "Potency": "18.4 µM (active)"}
{"smiles": "Cc1ccccc1Nc1nc(N)nc(COC(=O)CCC(=O)c2ccc(F)cc2)n1", "activity change, negative = growth inhibition": "-18.4% (inactive)"}
{"smiles": "O=C(NCC(O)c1nc2ccccc2[nH]1)c1ccc(Br)cc1", "note": "(stereo not given)", "activity change, negative = growth inhibition": "-11.6% (inactive)"}
{"smiles": "CC(=O)Nc1ccc(N2C(=O)C3C4C=CC(CC4)C3C2=O)cc1", "note": "(stereo not given)", "activity change, negative = growth inhibition": "-1.89% (inactive)"}
{"smiles": "Cc1cc(NS(=O)(=O)c2ccc(NC(=O)C(C)Oc3cccc(C)c3C)cc2)nc(C)n1", "note": "(stereo not given)", "activity change, negative = growth inhibition": "7.99% (inactive)"}
{"smiles": "Cc1ccc(Nc2nc3ccccc3nc2-n2nc(C)cc2C)c(Cl)c1", "activity change, negative = growth inhibition": "8.53% (inactive)"}
{"smiles": "O=C(CCc1ccc(S(=O)(=O)N2CCOCC2)cc1)OCC(=O)c1ccc(Br)cc1", "activity change, negative = growth inhibition": "9.72% (inactive)"}
{"smiles": "CCC1(CC)Cc2ccccc2-c2nc3ccccc3c(=O)n21", "Potency": "18.4 µM (active)"}
{"smiles": "N=c1n(CCc2ccccc2)c2ccccc2n1Cc1ccccc1F", "Potency": "7.31 µM (active)"}
{"smiles": "COc1ccc(C(=O)NC(C)c2nccs2)cc1OC1CCN(C(C)C)CC1", "note": "(stereo not given)", "activity change, negative = growth inhibition": "-0.147% (inactive)"}
{"smiles": "Cc1ccc(CN2COc3cc(C)c4c(oc(=O)c5ccccc54)c3C2)cc1", "activity change, negative = growth inhibition": "-24% (inactive)"}
{"smiles": "COc1ccc(/C(N)=N/OC(=O)Cc2ccccc2)cc1", "activity change, negative = growth inhibition": "13.2% (inactive)"}
{"smiles": "CC(C)CNC(=O)C(=O)NCc1ccccc1", "activity change, negative = growth inhibition": "-5.58% (inactive)"}
{"smiles": "O=C(Cc1cccs1)NCc1cccc(C(F)(F)F)c1", "activity change, negative = growth inhibition": "-2.51% (inactive)"}
{"smiles": "CC[C@H](C)CCCCC(=O)N[C@@H](CCN)C(=O)N[C@H](C(=O)N[C@@H](CCN)C(=O)N[C@H]1CCNC(=O)[C@H]([C@@H](C)O)NC(=O)[C@H](CCN)NC(=O)[C@H](CCN)NC(=O)[C@H](CC(C)C)NC(=O)[C@@H](CC(C)C)NC(=O)[C@H](CCN)NC1=O)[C@@H](C)O", "note": "(X4-[Dab]T[Dab][Dab][Dab][dL]L[Dab][Dab]T; lactam 4-C)", "activity change, negative = growth inhibition": "7.64% (inactive)"}
{"smiles": "Cc1cc(NC(=O)CN2C(=O)NC(C)(CCc3ccccc3)C2=O)no1", "note": "(stereo not given)", "activity change, negative = growth inhibition": "12.3% (inactive)"}
{"smiles": "Cc1nnc(NC(=O)CCCOc2ccccc2)s1", "activity change, negative = growth inhibition": "-8.05% (inactive)"}
{"smiles": "Cc1ccc(Cn2cc(CN3CC(N4CCN(C)CC4)CS3(=O)=O)nn2)cc1", "note": "(stereo not given)", "activity change, negative = growth inhibition": "-11.1% (inactive)"}
{"smiles": "CC(=O)c1cccc(NC(=O)N2CCCC2C(=O)NCCc2ccccc2)c1", "note": "(stereo not given)", "activity change, negative = growth inhibition": "-21% (inactive)"}
{"smiles": "Cc1ccc(S(=O)(=O)c2nnn3c2nc(N2CCN(c4ccccc4F)CC2)c2cc(Cl)ccc23)cc1C", "activity change, negative = growth inhibition": "4.64% (inactive)"}
{"smiles": "CCOC(=O)C1CCN(c2ccc(C(=O)O)cc2[N+](=O)[O-])CC1", "activity change, negative = growth inhibition": "6.98% (inactive)"}
{"smiles": "Cc1cc(Br)ccc1NC(=O)c1cnc(N2CCN(c3ccccn3)CC2)c2ccccc12", "Potency": "14.6 µM (active)"}
{"smiles": "CCCCN(CC)CCCNC(=O)c1nn(C)c2c1CSc1ccccc1-2", "Potency": "25.9 µM (active)"}
{"smiles": "Cc1ccc(NC(=O)Cn2c(=O)n(-c3ccccc3)c(=O)c3c4c(sc32)CCCC4)cc1", "Potency": "14.6 µM (active)"}
{"smiles": "CCOc1cc(C(C(=O)NCC2CCCO2)N(C(=O)Cn2nnc3ccccc32)c2cccc(OC)c2)ccc1O", "note": "(stereo not given)", "activity change, negative = growth inhibition": "16.8% (inactive)"}
{"smiles": "Clc1cccc[n+]1CCCC[n+]1ccccc1Cl", "activity change, negative = growth inhibition": "-12.7% (inactive)"}
{"smiles": "Cc1cc(-c2ccc(C)c(S(=O)(=O)Nc3ccc(S(N)(=O)=O)cc3)c2)on1", "activity change, negative = growth inhibition": "-3.34% (inactive)"}
{"smiles": "O=S(=O)([N-]c1nc2ccccc2nc1-[n+]1ccc(Cc2ccccc2)cc1)c1ccc(Br)s1", "Potency": "14.6 µM (active)"}
{"smiles": "CC1(C)CC(=O)C=C(c2ccccc2CO)C1=O", "activity change, negative = growth inhibition": "-22% (inactive)"}
{"smiles": "COc1ccccc1CCNC(=O)C1CCN(C(=O)/C=C/c2ccccc2)CC1", "activity change, negative = growth inhibition": "5.89% (inactive)"}
